Legend:
[1] = molecular target: Serine/threonine-protein kinase 26 (Homo sapiens) (UniProt Q9P289); conditions: at 1 µM;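 also: mean inhibition of MST4 kinase activity, reported from the GSK PKIS inhibitor-set screening panel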
[2] = molecular target: Serine/threonine-protein kinase PAK 1 (Homo sapiens) (UniProt Q13153); conditions: at 0.1 µM
[3] = molecular target: Serine/threonine-protein kinase PAK 1 (Homo sapiens) (UniProt Q13153); conditions: at 1 µM
[4] = molecular target: Serine/threonine-protein kinase PAK 2 (Homo sapiens) (UniProt Q13177); conditions: at 0.1 µM
Sequence of Serine/threonine-protein kinase PAK 2 (Homo sapiens) (Q13177 whole entry): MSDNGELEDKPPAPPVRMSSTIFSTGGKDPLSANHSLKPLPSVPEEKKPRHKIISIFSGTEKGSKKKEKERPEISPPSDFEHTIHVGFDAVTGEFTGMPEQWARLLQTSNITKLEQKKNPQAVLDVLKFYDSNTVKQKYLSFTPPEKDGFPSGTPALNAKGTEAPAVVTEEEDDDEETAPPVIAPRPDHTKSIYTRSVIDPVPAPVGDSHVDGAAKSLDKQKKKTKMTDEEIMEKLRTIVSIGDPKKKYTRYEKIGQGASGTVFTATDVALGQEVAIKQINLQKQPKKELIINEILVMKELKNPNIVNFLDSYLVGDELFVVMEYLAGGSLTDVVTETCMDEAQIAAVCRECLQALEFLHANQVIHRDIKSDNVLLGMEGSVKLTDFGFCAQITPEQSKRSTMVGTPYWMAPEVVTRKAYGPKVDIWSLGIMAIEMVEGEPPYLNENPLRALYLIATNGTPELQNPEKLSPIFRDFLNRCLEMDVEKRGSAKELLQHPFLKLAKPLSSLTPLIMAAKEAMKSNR

[5] = molecular target: Serine/threonine-protein kinase PAK 2 (Homo sapiens) (UniProt Q13177); conditions: at 1 µM
[6] = molecular target: Serine/threonine-protein kinase PAK 3 (Homo sapiens) (UniProt O75914); conditions: at 0.1 µM
Sequence of Serine/threonine-protein kinase PAK 3 (Homo sapiens) (O75914 whole entry, looked up): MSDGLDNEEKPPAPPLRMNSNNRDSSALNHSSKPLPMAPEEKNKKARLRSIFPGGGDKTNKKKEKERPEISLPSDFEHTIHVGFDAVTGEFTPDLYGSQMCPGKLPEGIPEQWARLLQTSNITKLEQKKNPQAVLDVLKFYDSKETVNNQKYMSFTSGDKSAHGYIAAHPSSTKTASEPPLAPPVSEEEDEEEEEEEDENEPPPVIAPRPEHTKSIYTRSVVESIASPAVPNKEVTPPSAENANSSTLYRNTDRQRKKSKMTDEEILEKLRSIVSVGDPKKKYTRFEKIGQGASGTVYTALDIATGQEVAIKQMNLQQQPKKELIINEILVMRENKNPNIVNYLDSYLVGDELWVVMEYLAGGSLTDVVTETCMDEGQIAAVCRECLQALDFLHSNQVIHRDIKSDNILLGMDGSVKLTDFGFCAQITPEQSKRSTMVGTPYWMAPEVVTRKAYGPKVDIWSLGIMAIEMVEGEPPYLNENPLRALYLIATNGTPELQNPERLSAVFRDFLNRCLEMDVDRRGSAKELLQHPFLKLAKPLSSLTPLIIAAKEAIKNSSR

[7] = molecular target: Serine/threonine-protein kinase PAK 3 (Homo sapiens) (UniProt O75914); conditions: at 1 µM
[8] = molecular target: Serine/threonine-protein kinase PAK 5 (Homo sapiens) (UniProt Q9P286); conditions: at 0.1 µM
Sequence of Serine/threonine-protein kinase PAK 5 (Homo sapiens) (Q9P286 whole entry, looked up): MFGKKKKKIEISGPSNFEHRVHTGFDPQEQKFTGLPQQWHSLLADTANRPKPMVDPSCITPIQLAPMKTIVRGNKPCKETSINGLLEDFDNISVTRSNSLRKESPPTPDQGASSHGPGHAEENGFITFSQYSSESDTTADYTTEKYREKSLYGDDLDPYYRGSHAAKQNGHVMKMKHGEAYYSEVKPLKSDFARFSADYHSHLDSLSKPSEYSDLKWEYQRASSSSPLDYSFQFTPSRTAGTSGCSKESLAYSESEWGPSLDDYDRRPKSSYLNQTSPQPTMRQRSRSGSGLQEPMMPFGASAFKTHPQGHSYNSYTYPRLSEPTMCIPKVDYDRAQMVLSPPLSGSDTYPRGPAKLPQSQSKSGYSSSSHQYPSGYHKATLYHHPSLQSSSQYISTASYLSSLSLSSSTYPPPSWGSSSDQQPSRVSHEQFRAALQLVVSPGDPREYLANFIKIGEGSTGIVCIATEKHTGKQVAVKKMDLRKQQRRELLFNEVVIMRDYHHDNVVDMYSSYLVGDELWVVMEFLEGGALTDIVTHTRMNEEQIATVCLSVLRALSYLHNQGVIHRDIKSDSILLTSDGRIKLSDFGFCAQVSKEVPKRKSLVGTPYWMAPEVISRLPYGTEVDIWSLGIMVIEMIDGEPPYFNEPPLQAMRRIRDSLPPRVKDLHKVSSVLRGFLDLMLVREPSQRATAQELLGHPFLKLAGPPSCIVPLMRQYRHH

[9] = molecular target: Serine/threonine-protein kinase PAK 5 (Homo sapiens) (UniProt Q9P286); conditions: at 1 µM
[10] = molecular target: Serine/threonine-protein kinase PAK 6 (Homo sapiens) (UniProt Q9NQU5); conditions: at 0.1 µM
Sequence of Serine/threonine-protein kinase PAK 6 (Homo sapiens) (Q9NQU5 whole entry, looked up): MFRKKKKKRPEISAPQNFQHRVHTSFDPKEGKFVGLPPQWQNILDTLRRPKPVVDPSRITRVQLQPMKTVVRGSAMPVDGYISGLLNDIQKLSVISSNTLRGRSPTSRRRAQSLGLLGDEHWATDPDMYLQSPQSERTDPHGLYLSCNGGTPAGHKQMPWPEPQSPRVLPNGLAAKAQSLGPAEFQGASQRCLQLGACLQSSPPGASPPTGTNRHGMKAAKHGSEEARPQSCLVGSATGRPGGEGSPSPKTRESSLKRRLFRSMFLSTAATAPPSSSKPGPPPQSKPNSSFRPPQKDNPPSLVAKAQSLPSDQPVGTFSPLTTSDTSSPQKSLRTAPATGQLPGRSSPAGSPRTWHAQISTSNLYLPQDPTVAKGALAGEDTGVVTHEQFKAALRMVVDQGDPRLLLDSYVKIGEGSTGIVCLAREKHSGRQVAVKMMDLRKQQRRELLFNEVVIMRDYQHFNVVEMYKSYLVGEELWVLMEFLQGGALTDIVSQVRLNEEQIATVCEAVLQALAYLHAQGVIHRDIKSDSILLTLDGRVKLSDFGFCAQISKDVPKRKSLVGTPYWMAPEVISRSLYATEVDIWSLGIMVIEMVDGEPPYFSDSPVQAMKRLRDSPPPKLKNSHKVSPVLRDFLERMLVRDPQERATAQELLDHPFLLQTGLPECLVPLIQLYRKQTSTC

[11] = molecular target: Serine/threonine-protein kinase PAK 6 (Homo sapiens) (UniProt Q9NQU5); conditions: at 1 µM
[12] = system: Tyrosine-protein kinase ABL1 (Homo sapiens), P00519 [E255K]; conditions: at 0.1 µM
[13] = system: Tyrosine-protein kinase ABL1 (Homo sapiens), P00519 [E255K]; conditions: at 1 µM
[14] = system: Tyrosine-protein kinase ABL1 (Homo sapiens), P00519 [H396P]; conditions: at 0.1 µM
[15] = system: Tyrosine-protein kinase ABL1 (Homo sapiens), P00519 [H396P]; conditions: at 1 µM
[16] = system: Tyrosine-protein kinase ABL1 (Homo sapiens), P00519 [M351T]; conditions: at 0.1 µM
[17] = system: Tyrosine-protein kinase ABL1 (Homo sapiens), P00519 [M351T]; conditions: at 1 µM
[18] = system: Tyrosine-protein kinase ABL1 (Homo sapiens), P00519 [Q252H]; conditions: at 0.1 µM
[19] = system: Tyrosine-protein kinase ABL1 (Homo sapiens), P00519 [Q252H]; conditions: at 1 µM
[20] = system: Tyrosine-protein kinase ABL1 (Homo sapiens), P00519 [T315I]; conditions: at 0.1 µM

Sequence of Serine/threonine-protein kinase PAK 1 (Homo sapiens) (Q13153 whole entry): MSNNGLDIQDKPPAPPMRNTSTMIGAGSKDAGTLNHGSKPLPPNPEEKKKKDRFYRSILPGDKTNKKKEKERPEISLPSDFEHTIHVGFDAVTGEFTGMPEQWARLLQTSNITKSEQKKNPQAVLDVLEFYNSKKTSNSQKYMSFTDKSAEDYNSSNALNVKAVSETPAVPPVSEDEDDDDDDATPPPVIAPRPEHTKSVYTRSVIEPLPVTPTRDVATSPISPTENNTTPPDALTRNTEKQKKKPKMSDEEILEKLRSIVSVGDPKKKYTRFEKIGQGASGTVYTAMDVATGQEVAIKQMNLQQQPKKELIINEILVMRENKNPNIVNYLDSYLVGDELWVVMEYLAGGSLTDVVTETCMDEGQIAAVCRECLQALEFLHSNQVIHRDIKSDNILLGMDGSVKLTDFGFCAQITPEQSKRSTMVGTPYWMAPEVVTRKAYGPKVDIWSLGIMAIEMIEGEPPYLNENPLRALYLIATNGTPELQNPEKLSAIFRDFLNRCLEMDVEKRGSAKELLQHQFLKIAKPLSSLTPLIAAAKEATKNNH
Sequence of Serine/threonine-protein kinase 26 (Homo sapiens) (Q9P289 2-416 limits assumed): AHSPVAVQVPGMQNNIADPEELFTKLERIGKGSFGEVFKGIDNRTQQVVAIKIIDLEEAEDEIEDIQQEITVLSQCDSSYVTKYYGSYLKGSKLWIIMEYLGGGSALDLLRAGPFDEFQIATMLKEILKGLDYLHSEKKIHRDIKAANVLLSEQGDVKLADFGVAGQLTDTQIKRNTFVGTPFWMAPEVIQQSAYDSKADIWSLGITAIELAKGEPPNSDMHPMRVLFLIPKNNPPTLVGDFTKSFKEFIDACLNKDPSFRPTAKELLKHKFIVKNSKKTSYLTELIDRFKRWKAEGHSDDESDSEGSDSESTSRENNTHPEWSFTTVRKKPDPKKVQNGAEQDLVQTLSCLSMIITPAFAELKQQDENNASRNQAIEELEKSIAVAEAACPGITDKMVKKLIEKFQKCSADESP

Structure (SMILES) | inhibition [1] | inhibition [2] | inhibition [3] | inhibition [4] | inhibition [5] | inhibition [6] | inhibition [7] | inhibition [8] | inhibition [9] | inhibition [10] | inhibition [11] | inhibition [12] | inhibition [13] | inhibition [14] | inhibition [15] | inhibition [16] | inhibition [17] | inhibition [18] | inhibition [19] | inhibition [20]
NS(=O)(=O)c1ccc(-c2ccc3c(NC(=O)C4CC4)n[nH]c3c2)cc1 | -2.58% | 6.54% | 2.13% | 1.52% | 2.07% | 2.48% | 4.17% | 1.07% | 2.99% | 7.47% | 9.03% | 2.79% | 7.46% | 4.05% | 17.1% | 3.23% | 16.9% | 6.44% | 8.2% | 5.41%
CCn1c(-c2nonc2N)nc2c(C#CC(C)(C)O)ncc(OCC3CCNCC3)c21 | 3.31% | 5.46% | 7.18% | 2.42% | 12.7% | 5.37% | 7.15% | 48.8% | 76% | 19.2% | 69.3% | -0.11% | 4.95% | 1.89% | 4.52% | -1.14% | 5.41% | 1.06% | 3.85% | 0.9%
COc1cc2c(cc1Nc1nc(Nc3ccsc3C(N)=O)c3cc[nH]c3n1)N(C(=O)CN(C)C)CCC2 | 0.17% | -0.61% | 0.73% | 1.88% | 2.11% | 3.92% | 7.24% | -1% | -3.49% | 4.98% | 5.48% |  |  | -3.59% | -0.29% | 1.67% | 3.14% | 1.29% | 3.2% | 0.06%
Fc1ccc(-c2ncn(C3CCNCC3)c2-c2ccnc(Oc3ccccc3)n2)cc1 | 0.32% | 3.79% | 1.88% | 0.54% | 1.48% | 1.85% | 3.31% | 2.66% | 2.03% | -8.85% | -6.64% | -0.56% | 1.05% | 2.03% | 1.85% | -0.31% | -0.15% | 1.55% | 2.19% | -0.76%
CCn1c(-c2nonc2N)nc2c(C#CC(C)(C)O)ncc(OC[C@@H]3CCCN3)c21 | -0.64% | -0.64% | 7.58% | 1.99% | 16.6% | 0.61% | 4.06% | 12.6% | 49.8% | 19.1% | 58.4% | -0.36% | -0.79% | 1.51% | 6.5% | -0.07% | 1.33% | 1.26% | -0.4% | 0.19%
Nc1nonc1-c1nc2cnccc2n1C1CCCCC1 | 3.95% | -0.52% | -1.25% | -2.06% | -1.54% | -3.57% | -2.19% | -7.66% | -4.63% | -0.28% | -4.16% | -1.63% | -0.67% | -1.2% | -0.69% | 1.15% | 3.69% | -2.14% | 1.64% | -1.05%
COc1cccc(COc2cc(-n3cnc4ccccc43)sc2C(N)=O)c1 | -1.08% | 0.1% | 2.97% | 0.38% | 0.1% | 0.88% | 1.18% | -2.95% | -5.64% | 1.2% | -1.23% | -0.78% | -0.15% | -1.23% | 3.19% | -1.62% | 2.97% | -0.55% | 3.14% | -1.92%
CCn1c(-c2nonc2N)nc2c(C#CC(C)(C)O)nc(O[C@@H](CN)c3ccccc3)cc21 | 10.8% | 0.39% | 14% | 7.41% | 48.9% | -0.59% | 15.6% | 49.1% | 62.2% | 59.9% | 67.6% | -0.39% | -0.58% | -0.59% | -0.29% | 0.75% | 5.14% | -0.46% | 0.03% | 1.03%
Cc1cc(-c2ccco2)cc(C)c1/C=C/c1cncc(-c2nn[nH]n2)c1 | 11.6% | 1.26% | 2.13% | -1.09% | -0.44% | 0.76% | 0.92% | -7.1% | -2.25% | 5.79% | 3.04% | 0.2% | 2.01% | 1.54% | 4.02% | 3.02% | 4.16% | 1.99% | 4.16% | 0.41%
CCn1c(-c2nonc2N)nc2c(C#CCN)ncc(OCCCN)c21 | 2.79% | -1.61% | 2.32% | -1.05% | -1.34% | -1.06% | -0.65% | 3.08% | 3.52% | 17% | 2.6% | -4.53% | -4.45% | -4.29% | -0.59% | -1.57% | 1.28% | -2.52% | 0.94% | -2.53%
NC(=O)c1sc(-n2cnc3cc(C(F)(F)F)ccc32)cc1OCc1ccccc1Br | 3.19% | 1.15% | 2.03% | -0.71% | -1.57% | 1.59% | 0.61% | 1.54% | 0.39% | 3.56% | 0.31% | 2.61% | 3.23% | 3.11% | 3.6% | 2.27% | 2.72% | 1.81% | 2.64% | 1.04%
COc1cc(C=NNc2ncnc3c2cnn3Cc2ccccc2)ccc1O | 2.28% | 0.64% | -2.75% | -2.02% | -0.63% | -5.99% | -4.57% |  | -5.56% | -0.81% | -8.83% | 32.5% | 82.7% | 52.3% | 90% | 54.1% | 89.2% | 57.7% | 92.2% | 12.6%
NS(=O)(=O)c1ccc(N/C=C2\C(=O)Nc3ccc4ncsc4c32)cc1 | 74.5% | 4.98% | 7.33% | 1.87% | 2.66% | 5.48% | 5.62% | 2.66% | 4.51% | -9.73% | -3.07% | 3.53% | 21.2% | 7.89% | 31.5% | 5.55% | 30.6% | 9.38% | 38.7% | 6.29%
COc1cccc(-n2ncc3c(N/N=C/c4ccncc4)ncnc32)c1 | 7.18% | 5.78% | 7.75% | 3.04% | 2.37% | 5.73% | 5.78% | 0.19% | 6.09% | -2.81% | -8.53% | 77% | 93.9% | 82.9% | 94.9% | 82.3% | 94% | 87.2% | 95.7% | 42.4%

— ChEMBL document CHEMBL1961873, “Compounds: GSK PKIS; Assays: Nanosyn kinase panel” (2012)
